# Source: PubChem BioAssay (NCATS)
# Values joined by “and” are separate entries in the source; they are usually repeats but may differ in a detail not shown here. Identical values can stand only once. Inconclusive results are not listed. Where a call stands in place of a potency, no number is given. Active and inactive are the calls of the source. Calls follow the shape of the dose curve; as a rule, active = well fitted curve in the direction sought with a large enough effect; inconclusive = small, poorly fitted or top-dose-only effect, or another doubt; inactive = no such curve, though single readings can be large; an effect the other way counts as inactive or inconclusive.
# Tests used:
# [1] = qHTS Screen of the MIPE 4.0 Collection Against Ewings Sarcoma (TC32) (AID 1259256); also: nearly all actives have a fitted effect of over 45% in size; also: potency is read from the fitted curve at half-maximal effect
# In short: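 Compound titrations go onto adherent log-phase cells 4 h after seeding, incubate 48 h at 37C, then CellTiter-Glo luminescence reports viability relative to DMSO and cell-free controls.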
# [2] = P-glycoprotein substrates identified in KB-8-5-11 adenocarcinoma cell line, qHTS therapeutic library screen (AID 1346987); also: nearly all actives have a fitted effect of over 65% in size; also: potency is read from the fitted curve at half-maximal effect
# In short: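 Compounds are pinned in dose-response onto KB-8-5-11 cells (500 cells/well, colchicine-free medium) and left 72 h at 37 degree C. CellTiter-Glo luminescence then yields AC50 values.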
# [3] = Identifying Small Molecule Inhibitors of Pancreatic Cancer Stem Cells (SN12C, Adherent) (AID 1259358);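 also: cell survival measured after 48 h of compound exposure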; also: potency is read from the fitted curve at half-maximal effect
# In short: (§1)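 Viability is scored by CellTiter-Glo luminescence 48 h after dosing, expressed as percent activity against vehicle and no-cell references. Spheroid formats rely on cells cultured 14 days in stem cell media beforehand.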
# [4] = Identifying Small Molecule Inhibitors of Pancreatic Cancer Stem Cells (SN12C, Spheroid) (AID 1259360); settings: Potency: SN12C spheroid viability; also: potency is read from the fitted curve at half-maximal effect
# In short: (§2)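 Adherent (2D) versus sphere (3D) formats; spheres generated 14 d in SCM beforehand. Compound transferred by pin tool after 4 h, 48 h incubation, CellTiter-Glo endpoint.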
# [5] = qHTS assay to identify small molecule inhibitors of chordoma cells - UCH-1 (AID 1259355); also: nearly all actives have a fitted effect of over 55% in size
# In short: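 A 48hr growth-inhibition format: each drug tested at 15 concentrations together with added auranofin, camptothecin, doxorubicin, rubitecan and topotecan, with cell viability quantified as CellTiter-Glo luminescence.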
# [6] = qHTS assay to identify small molecule inhibitors of chordoma cells - UCH-2 (AID 1259356); also: series mostly up to about 46 µM
# [7] = Identifying Small Molecule Inhibitors of Pancreatic Cancer Stem Cells (A2780, Spheroid) (AID 1259357); settings: Potency: A2780 spheroid viability;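 also: potency is read from the fitted curve at half-maximal effect; compound exposure lasted 48 h before the ATP luminescence read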
# In short: as §2
# [8] = Identifying Small Molecule Inhibitors of Pancreatic Cancer Stem Cells (Panc1, Spheroid) (AID 1259359); settings: Panc1 spheroid cancer stem cell viability;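 also: potency is read from the fitted curve at half-maximal effect; compound exposure lasted 48 h before reading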
# In short: as §1
# [9] = Identifying Small Molecule Inhibitors of Pancreatic Cancer Stem Cells (A278, Adherent) (AID 1259361); also: nearly all actives have a fitted effect of over 35% in size
# In short: as §1
# [10] = Identifying Small Molecule Inhibitors of Pancreatic Cancer Stem Cells (Panc1, Adherent) (AID 1259362); settings: Potency: viability; also: potency is read from the fitted curve at half-maximal effect
# In short: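 Cytotoxicity read by CellTiter-Glo luminescence after 48 h compound exposure at 37C; percent activity scaled between DMSO-treated cells and cell-free wells. Spheroid formats used cells pre-formed 14 days in stem cell media on hydrogel.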
structure (smiles),measurement,setting,value
Oc1ccc2ccccc2c1SSc1c(O)ccc2ccccc12,Potency,[1],23.5 µM (active)
same,Potency,[2],inactive
Cc1ccc(Nc2nccc(N(C)c3ccc4c(C)n(C)nc4c3)n2)cc1S(N)(=O)=O,Potency,[1],inactive
same,Potency,[3],18.7 µM (active)
same,Potency,[4],inactive
same,Potency,[2],inactive
CN1CCC(=C2c3ccccc3CCc3sccc32)CC1,Potency,[5],inactive
same,Potency,[6],inactive
CC1=C(C(=O)O)N2C(=O)[C@@H](NC(=O)[C@H](N)C3=CCC=CC3)[C@H]2SC1,Potency,[1],inactive
same,Potency,[2],inactive
COC(=O)N[C@H](C(=O)N[C@@H](Cc1ccccc1)[C@@H](O)CN(Cc1ccc(-c2ccccn2)cc1)NC(=O)[C@@H](NC(=O)OC)C(C)(C)C)C(C)(C)C,Potency,[1],inactive
same,Potency,[2],inactive
COc1cc2c(N3CCN(C(=O)Nc4ccc(OC(C)C)cc4)CC3)ncnc2cc1OCCCN1CCCCC1,Potency,[1],18.7 µM (active)
same,Potency,[3],inactive
same,Potency,[4],inactive
same,Potency,[2],inactive
CC(=O)O[C@H]1C(=O)[C@@]2(C)C([C@H](OC(=O)c3ccccc3)[C@]3(O)C[C@H](OC(=O)[C@H](O)[C@@H](NC(=O)c4ccccc4)c4ccccc4)C(C)=C1C3(C)C)[C@]1(OC(C)=O)CO[C@@H]1C[C@@H]2O (some centres undefined),Potency,[1],inactive
same,Potency,[2],209 nM (active) and 1.01 µM (active)
O=c1ccc2ccc(O)c(O)c2o1,Potency,[1],13.2 µM (active)
same,Potency,[2],inactive
CCN(CC)CCOc1ccc(Nc2ncc3cc(-c4c(Cl)cccc4Cl)c(=O)n(C)c3n2)cc1,Potency,[1],2.64 µM (active)
same,Potency,[7],13.2 µM (active)
same,Potency,[3],0.662 µM (active)
same,Potency,[8],1.05 µM (active)
same,Potency,[4],16.6 µM (active)
same,IC50 (viability decrease),[9],1.48 µM (active)
same,Potency,[10],0.296 µM (active)
same,Potency,[2],166 nM (active)
CCCCc1ccc2nc(NC(=O)OC)[nH]c2c1,Potency,[1],inactive
same,Potency,[6],inactive
same,Potency,[2],11.8 nM (active) and 111 nM (active)
CCCS(=O)c1ccc2nc(NC(=O)OC)[nH]c2c1 (centres undefined),Potency,[1],23.5 µM (active)
same,Potency,[2],20.9 µM (active) and 13 µM (active)
CC(C)c1nc(CN(C)C(=O)N[C@H](C(=O)N[C@@H](Cc2ccccc2)C[C@H](O)[C@H](Cc2ccccc2)NC(=O)OCc2cncs2)C(C)C)cs1,Potency,[1],14.8 µM (active)
same,Potency,[2],inactive
Clc1ccc(C(Cn2ccnc2)OCc2c(Cl)cccc2Cl)c(Cl)c1 (centres undefined),Potency,[5],inactive
same,Potency,[6],inactive
O=Nc1c(-c2c(O)[nH]c3cc(Br)ccc23)[nH]c2ccccc12,Potency,[1],4.18 µM (active)
same,Potency,[2],9350 nM (active)
CCOC(=O)C(C)Oc1cccc2c(=O)n(CC(=O)Nc3ccc4c(c3)OCCO4)ccc12 (centres undefined),Potency,[1],3.32 µM (active)
same,Potency,[3],inactive
same,Potency,[4],inactive
same,Potency,[2],inactive
COc1ccccc1N1CCN(CCN(C(=O)C2CCCCC2)c2ccccn2)CC1,Potency,[1],inactive
same,Potency,[2],inactive
CCCOc1ccc2nc(NC(=O)OC)[nH]c2c1,Potency,[1],inactive
same,Potency,[6],inactive
same,Potency,[2],231 nM (active) and 651 nM (active) and 11.8 nM (active)
Cc1nccn1CC1CCc2c(c3ccccc3n2C)C1=O (centres undefined),Potency,[1],13.2 µM (active)
same,Potency,[2],inactive
Cc1ccc(NC(=O)c2ccc(CN3CCN(C)CC3)cc2)cc1Nc1nccc(-c2cccnc2)n1,Potency,[5],inactive
same,Potency,[6],inactive
same,Potency,[3],inactive
same,Potency,[4],inactive
same,Potency,[10],inactive
same,Potency,[2],inactive
OC(CN1CCN(c2cccc(Cl)c2)CC1)C(c1ccccc1)c1ccccc1 (centres undefined),Potency,[1],16.6 µM (active)
same,Potency,[2],inactive
Nc1ncn([C@H]2C[C@H](O)[C@@H](CO)O2)c(=O)n1,Potency,[5],inactive
same,Potency,[6],inactive
same,Potency,[2],inactive
Cc1ccc(C)c(OCCCC(C)(C)C(=O)O)c1,Potency,[5],inactive
same,Potency,[6],inactive
same,Potency,[2],inactive
Oc1ccc(-c2nc(-c3ccc(F)cc3)c(-c3ccncc3)[nH]2)cc1,Potency,[2],inactive
Cc1ccc(S(=O)(=O)NC(=O)NN2CC3CCCC3C2)cc1 (centres undefined),Potency,[6],inactive
same,Potency,[2],inactive
O=c1cc(N2CCOCC2)oc2c(-c3ccccc3)cccc12,Potency,[2],5.9 µM (active) and 20 µM (active)
CN(C)C(=O)[C@H](O)[C@H](Cc1ccccc1)NC(=O)c1cc2cc(Cl)ccc2[nH]1,Potency,[2],inactive
